Experimental data reported in PubChem BioAssay (NCI).
This is part of a sample that, as a whole, favours compounds with a hit. Of some 83,000 tested, about 20% had one in any assay.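 Single-concentration screen, 48 h exposure, 96-well plates. Endpoint: percent growth. Below 10 = active.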 Values without a mark were called inactive.

Each molecule was assayed on MCF7 breast (assay: NCI-60 one-dose screen, 48 h (100 = growth as untreated, 0 = no growth, -100 = all killed)). Conditions: 10 µM unless noted.

SMILES	growth [%]
CCN(CC)C(=O)O/N=C(/C)c1ccccc1	97.1
C=C1C(=O)O[C@H]2[C@H]1CC/C(COC(=O)NCc1ccc(Cn3c(=O)sn(CCCl)c3=O)cc1)=C\CC[C@@]1(C)O[C@@H]21	31.7
COc1ccc2c(c1)sc1nc(-c3ccccc3)c(-c3cccc4ccccc34)n12	27.7
c1ccc(-c2nnn(-c3ccccc3)n2)cc1	71
CC(C)N(C(=S)SSC(=S)N(C(C)C)C(C)C)C(C)C	90.3
Cc1ccc2c(C)c3c(ccc4ccccc43)c[n+]2c1	35.7
O=C(N/N=C/c1ccc([N+](=O)[O-])cc1)c1ccccc1Nc1ccnc(C(F)(F)F)c1	95
CC(C)CC1NC(=O)C(CC(C)C)N(CO)C1=O (stereo not given)	92.7
Cc1ccccc1C1CC(=O)c2ccccc2C1C (stereo not given)	115
O=C1/C(=C/N2N=C(c3ccc(Cl)cc3)CC2c2ccccc2O)SC(=S)N1c1cccc(C(F)(F)F)c1 (stereo not given)	15.7
CN(C)CC(=O)c1ccc2cc(Br)c3ccccc3c2c1	63.6
CCN(C(=O)CCl)C(C)(C)C(SSSC(c1ccc(Cl)cc1)C(C)(C)N(CC)C(=O)CCl)c1ccc(Cl)cc1 (stereo not given)	57.1
COc1ccc(NC(=O)Cn2c(=O)sc3c(-c4ccc(Cl)cc4)cc(-c4ccc(Cl)cc4)nc32)cc1	89.2
CCN(CC)CC(=O)Nc1c(C)cc(C(=O)NN)cc1C	98.3
CCCC(CCC)(C(N)=O)C(=O)O	109
